# In PubChem BioAssay AID1159580 (chemical genetic matrix, 2015):
# Values joined by “and” are separate entries in the source; they are usually repeats but may differ in a detail not shown here. Identical values can stand only once. Screen size: about 5,500 compounds; about 2,000 (36%) were called active. About 18% were inconclusive and are not listed. The list shows a part of the results. Values without a mark were called inactive. Cut-off read from the data, not from the text of the source: active = normalized growth mostly below about 0.91 (no sharp cut-off); inconclusive = no clear call, values can overlap the other calls; inactive = mostly above about 0.92.
# Experiment: chemical genetic growth profiling, strain panel (AID 1159580);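 note: tested at 20 µM; growth read once vehicle control cultures reached saturation at 30 °C; 1 = growth at the plate median or of vehicle wells; lower values mean less growth of the strain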
# Conditions: S. cerevisiae deletion strains, growth OD
compound,measurement,setting,value
Clc1ccc2c(c1)C(N1CCNCC1)=Nc1ccccc1O2,normalized growth,"locus YAL013W, strain DEP1, active compounds read low",0.984 and 1.02
same,normalized growth,"locus YAL021C, strain ccr4, active compounds read low",0.829 (active)
same,normalized growth,"locus YAL026C, strain drs2, active compounds read low",0.466 (active)
same,normalized growth,"locus YAL030W, strain snc1, active compounds read low",0.978
same,normalized growth,"locus YAL040C, strain CLN3, active compounds read low",1.01
same,normalized growth,"locus YBL061C, strain skt5, active compounds read low",0.991
same,normalized growth,"locus YBR009C, strain hhf1, active compounds read low",0.963
same,normalized growth,"locus YBR021W, strain FUR4, active compounds read low",0.989
same,normalized growth,"locus YBR023C, strain chs3, active compounds read low",0.969
same,normalized growth,"locus YBR171W, strain sec66, active compounds read low",0.991
same,normalized growth,"locus YBR229C, strain ROT2, active compounds read low",0.952
same,normalized growth,"locus YBR231C, strain swc5, active compounds read low",0.994
same,normalized growth,"locus YBR279W, strain paf1, active compounds read low",0.968
same,normalized growth,"locus YCL011C, strain gbp2, active compounds read low",0.988
same,normalized growth,"locus YCL016C, strain dcc1, active compounds read low",0.979
same,normalized growth,"locus YCL029C, strain bik1, active compounds read low",0.986
same,normalized growth,"locus YCL069W, strain vba3, active compounds read low",0.969
same,normalized growth,"locus YCR088W, strain abp1, active compounds read low",0.994
same,normalized growth,"locus YDL005C, strain med2, active compounds read low",0.994
same,normalized growth,"locus YDL035C, strain GPR1, active compounds read low",0.972
same,normalized growth,"locus YDL040C, strain nat1, active compounds read low",1.01
same,normalized growth,"locus YDL074C, strain BRE1, active compounds read low",1.03
same,normalized growth,"locus YDL101C, strain DUN1, active compounds read low",0.991
same,normalized growth,"locus YDL134C, strain PPH21, active compounds read low",0.996
same,normalized growth,"locus YDL185W, strain tfp1, active compounds read low",0.986
same,normalized growth,"locus YDL192W, strain arf1, active compounds read low",0.99
same,normalized growth,"locus YDR001C, strain nth1, active compounds read low",0.992
same,normalized growth,"locus YDR069C, strain doa4, active compounds read low",0.901
same,normalized growth,"locus YDR101C, strain arx1, active compounds read low",0.995
same,normalized growth,"locus YDR137W, strain rgp1, active compounds read low",1.32 [resistant] (active)
same,normalized growth,"locus YDR150W, strain NUM1, active compounds read low",0.974
same,normalized growth,"locus YDR159W, strain sac3, active compounds read low",0.984
same,normalized growth,"locus YDR162C, strain NBP2, active compounds read low",0.988
same,normalized growth,"locus YDR195W, strain ref2",1.07
same,normalized growth,"locus YDR297W, strain sur2, active compounds read low",0.992
same,normalized growth,"locus YDR318W, strain mcm21, active compounds read low",0.993
same,normalized growth,"locus YDR334W, strain swr1, active compounds read low",0.957
same,normalized growth,"locus YDR335W, strain msn5, active compounds read low",0.975
same,normalized growth,"locus YDR388W, active compounds read low",0.98
same,normalized growth,"locus YDR392W, strain spt3, active compounds read low",1.06
same,normalized growth,"locus YDR502C, strain sam2, active compounds read low",0.959
same,normalized growth,"locus YEL003W, strain gim4, active compounds read low",0.996
same,normalized growth,"locus YEL037C, strain rad23, active compounds read low",0.968
same,normalized growth,"locus YEL061C, strain CIN8 (second series), active compounds read low",0.992
same,normalized growth,"locus YEL061C, strain CIN8, active compounds read low",0.984
same,normalized growth,"locus YER002W, strain NOP16, active compounds read low",0.998
same,normalized growth,"locus YER015W, strain faa2, active compounds read low",0.983
same,normalized growth,"locus YER016W, strain bim1, active compounds read low",0.993
same,normalized growth,"locus YER110C, active compounds read low",0.978
same,normalized growth,"locus YER111C, strain swi4, active compounds read low",0.984
same,normalized growth,"locus YER155C, strain BEM2 (second series), active compounds read low",0.992
same,normalized growth,"locus YER155C, strain BEM2, active compounds read low",1
same,normalized growth,"locus YER167W, strain BCK2, active compounds read low",0.994
same,normalized growth,"locus YFR010W, strain ubp6, active compounds read low",0.88 (active)
same,normalized growth,"locus YGL078C, strain dbp3, active compounds read low",0.968
same,normalized growth,"locus YGL086W, strain mad1, active compounds read low",0.986
same,normalized growth,"locus YGL167C, strain pmr1, active compounds read low",0.974
same,normalized growth,"locus YGL173C, strain kem1, active compounds read low",0.928
same,normalized growth,"locus YGL227W, strain vid30, active compounds read low",0.985
same,normalized growth,"locus YGL240W, strain doc1, active compounds read low",0.975
same,normalized growth,"locus YGL248W, strain PDE1, active compounds read low",0.987
same,normalized growth,"locus YGL253W, strain hxk2, active compounds read low",0.989
same,normalized growth,"locus YGR078C, strain PAC10, active compounds read low",1
same,normalized growth,"locus YGR135W, strain pre9, active compounds read low",0.98
same,normalized growth,"locus YGR229C, strain SMI1, active compounds read low",0.937
same,normalized growth,"locus YGR252W, strain gcn5, active compounds read low",0.915
same,normalized growth,"locus YHR013C, strain ard1, active compounds read low",0.891
same,normalized growth,"locus YHR027C, strain rpn1, active compounds read low",0.989
same,normalized growth,"locus YHR030C, strain SLT2, active compounds read low",0.994 and 1.02
same,normalized growth,"locus YHR079C, strain IRE1 (second series), active compounds read low",0.986
same,normalized growth,"locus YHR079C, strain IRE1, active compounds read low",1.03
same,normalized growth,"locus YHR094C, strain hxt1, active compounds read low",0.998
same,normalized growth,"locus YHR129C, strain ARP1, active compounds read low",1
same,normalized growth,"locus YHR142W, strain chs7, active compounds read low",0.957
same,normalized growth,"locus YHR200W, strain rpn10, active compounds read low",0.992
same,normalized growth,"locus YIL066C, strain RNR3, active compounds read low",0.978
same,normalized growth,"locus YIL073C, strain SPO22, active compounds read low",1.05
same,normalized growth,"locus YIL125W, strain kgd1, active compounds read low",0.97
same,normalized growth,"locus YIR030C, strain dcg1, active compounds read low",0.986
same,normalized growth,"locus YJL092W, strain hpr5, active compounds read low",0.987
same,normalized growth,"locus YJL095W, strain BCK1 (second series), active compounds read low",0.965
same,normalized growth,"locus YJL095W, strain BCK1, active compounds read low",0.98 and 1.02
same,normalized growth,"locus YJL115W, strain asf1, active compounds read low",0.957
same,normalized growth,"locus YJL129C, strain trk1, active compounds read low",1.06
same,normalized growth,"locus YJL134W, strain LCB3, active compounds read low",0.985
same,normalized growth,"locus YJL154C, strain vps35, active compounds read low",0.97
same,normalized growth,"locus YJL164C, strain tpk1, active compounds read low",0.964
same,normalized growth,"locus YJL166W, strain qcr8, active compounds read low",0.984
same,normalized growth,"locus YJL168C, strain set2, active compounds read low",0.996
same,normalized growth,"locus YJL187C, strain SWE1 (second series), active compounds read low",1
same,normalized growth,"locus YJR043C, strain POL32, active compounds read low",1.02
same,normalized growth,"locus YJR066W, strain TOR1, active compounds read low",0.972
same,normalized growth,"locus YJR075W, strain HOC1, active compounds read low",1
same,normalized growth,"locus YKL009W, strain mrt4, active compounds read low",0.96
